Screens: PubChem, several laboratories
APP transl inh – APP translation inhibition; SH-SY5Y APP 5'UTR-luciferase reporter, luminescence; inhibition, % at 2 µM; hit rate 0.82% among 190,000; AID 1285;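 active = inhibition above a set limit, derived from the sample mean plus 3 SD, cut at about 45% in these data; inconclusive = one replicate passes the limit while the other fails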
KLF5 inhibitor – kruppel-like factor 5 inhibition; DLD-1 KLF5 promoter-luciferase reporter, luminescence; inhibition, % at 5 µM; hit rate 0.23% among 290,000; AID 1700;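 active = inhibition above a per-plate limit of that plate's mean compound inhibition plus 3 SD, cut at about 60% in these data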;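 note: higher means less KLF5 promoter-driven luciferase light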
aSyn UTR inh – 5' untranslated region of α-synuclein, MLPCN primary screen. alpha-synuclein 5'UTR reporter, inhibitor activity. inhibition, % (tested at 7.5 µM). hit rate 0.82% among 300,000; in the data active = inhibition above about 60%; inconclusive = no clear call, values can overlap the other calls;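 note: H4 neuroglioblastoma cells stably carrying SNCA 5'UTR luciferase fusion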
Ba/F3 V617F tox – lowers viability of Ba/F3 cells expressing EpoR and JAK2V617F; ATP luminescence; inhibition, % at 5.6 µM; hit rate 1.1% among 220,000;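 active = inhibition above the campaign mean plus 3 SD over all tested compounds, cut at about 24% in these data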;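 note: cytokine-independent growth of Ba/F3 cells driven by EpoR plus mutant JAK2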
BaF3 tox – reduces parental Ba/F3 cell viability, JAK2V617F counter-screen; CellTiter-Glo ATP luminescence; inhibition, % at 5.6 µM; hit rate 1.1% among 220,000; AID 1486;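 active = inhibition above a per-campaign cutoff, the mean inhibition of all tested compounds plus 3 SD, cut at about 27% in these data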
IEC-6 cytotox – kills IEC-6 intestinal cells in KLF5 counter-screen; AID 1825; hit rate 0.78% among 290,000; inhibition, % at 5 µM; IEC-6 cytotoxicity, luminescence viability
IEC-6 tox confirm – IEC-6 cytotoxicity, confirmation assay; shares compounds with IEC-6 cytotox; inhibition, % at 5 µM; IEC-6 rat intestinal epithelial viability, luminescence; AID 1907; hit rate 63% among 1,900
Hits are given with their value; 0 = inactive; ? = inconclusive; - = not tested or not shown. In the library only some 2.2% were active in any assay of this set; here they are far more common. Cut-off read from the data, not from the text of the source, unless noted: active = inhibition above about 22%; inactive = the rest.

SMILES	APP transl inh	KLF5 inhibitor	aSyn UTR inh	Ba/F3 V617F tox	BaF3 tox	IEC-6 cytotox	IEC-6 tox confirm
O=C(NNc1ccccc1)C(=O)NNS(=O)(=O)c1ccc(CCCl)cc1	-	0	0	0	0	43.9	0
Cc1ccc(-n2[nH]c(C)c(/C=N/c3ccccn3)c2=O)cc1	0	0	0	0	0	0	-
CCCC(=NC(C)CC)C1=C(O)CC(c2ccccc2)CC1=O (centres undefined)	-	0	0	-	-	0	-
CC(C)(C)c1ccc(S(=O)(=O)N2CCC(CO)(CC3CCCCO3)CC2)cc1 (centres undefined)	0	0	0	0	0	0	-
Cc1nnc(N2CCOCC2)c2nn(-c3ccccc3)c(C)c12	0	0	0	0	0	0	-
O=[N+]([O-])c1cc(Br)c(Nc2ccccc2)c([N+](=O)[O-])c1	-	0	0	-	-	22	0
CCOC(=O)C1=C(C)NC(SC)=C(C#N)C1CC(C)C (centres undefined)	-	0	0	85.0	80.6	70.4	55.9
CC1=Nc2ccccc2/C1=C/c1nc(-c2ccc(C)s2)oc1O	0	0	0	0	0	0	-
CCOC(=O)c1ccc(NC(=O)c2nc(S(=O)(=O)Cc3ccccc3)ncc2Cl)cc1	-	0	?	-	-	49.9	0
Cc1cccc(C)c1NC(=O)CN(c1ccccn1)S(=O)(=O)c1ccccc1	0	0	0	0	0	0	-
CC(C)Cn1c(=O)c(C(=O)NCc2ccc3c(c2)OCO3)c(O)c2ccccc21	-	0	0	-	-	0	-
CN(C)CCNCCCOc1ccccc1-c1ccccc1	0	0	0	0	0	0	-
CCc1ccc(-c2nc(SCC(=O)NC3CC3)n[nH]2)cc1	-	-	0	-	-	-	-
O=C(CNCc1ccccc1)Nc1ccc(Oc2ccccc2)cc1	0	0	0	62.4	51.8	60.3	0
CCc1ccc(C(=O)C(C)OC(=O)Cc2n[nH]c(=O)c3ccccc23)cc1 (centres undefined)	-	0	0	-	-	25	0
CCc1ccc2c(c1)Sc1ccccc1CC2N1CCN(C)CC1 (centres undefined)	-	-	0	-	-	-	-
CCOc1ccc(N(CC(=O)NCCSCc2ccco2)S(=O)(=O)c2ccc(C)cc2)cc1	-	0	0	-	-	0	-
CCCCOC(=O)c1ccc(NC(C)=O)cc1	0	0	0	0	0	24.1	0
CCOC(=O)N1CCN(S(=O)(=O)N2CCCC(C(=O)NCCCN3CC(C)CC(C)C3)C2)CC1 (centres undefined)	-	0	0	-	-	0	-
CC(C)N1CCN(c2ccc(S(=O)(=O)N3CCOCC3)cn2)CC1	-	0	-	-	-	0	-
COc1ccc(C2=NOC(C(=O)NCc3ccco3)C2)cc1 (centres undefined)	0	0	0	0	0	25	35
CS(=O)(=O)c1cccc(NC(=O)C2CCCN2S(=O)(=O)c2ccc(F)cc2)c1 (centres undefined)	-	0	0	-	-	0	-
COc1ccccc1C(=O)Nc1nnc(CCc2ccccc2)s1	-	0	0	-	-	44	56
Cc1cccc(C(=O)NC(C(=O)Nc2nc(-c3ccccn3)cs2)C(C)C)c1 (centres undefined)	0	0	81	0	0	49	42
Cc1ccc2cccc(NS(=O)(=O)c3ccccc3)c2n1	-	0	0	-	-	99	100
SMILES	APP transl inh	KLF5 inhibitor	aSyn UTR inh	Ba/F3 V617F tox	BaF3 tox	IEC-6 cytotox	IEC-6 tox confirm
COc1cc(/C=C2\CCC/C(=C\c3ccc(O)c(OC)c3)C2=O)ccc1O	-	0	0	-	-	0	-
CC(=O)C1=C(C)NC(SCC(N)=O)=C(C#N)C1CC(C)C (centres undefined)	0	0	0	0	0	0	-
Cc1cc(C)cc(NC(=O)c2ccc([N+](=O)[O-])o2)c1	70.7	0	0	95.2	58.6	102.8	24.2
O=C(Nc1nc(-c2ccccn2)cs1)C1CCCC1	0	0	0	0	0	25	0
Cc1nnc(N/N=C/c2cccc(OCc3ccc(Cl)c(Cl)c3)c2)n1N	0	0	0	0	0	98.5	0
COc1ccccc1C(=O)NC(=O)CSc1nc(C)cs1	-	-	0	-	-	-	-
NC(N)=Nc1ccc(N=C(N)N)cc1	-	0	0	0	0	97.2	97.7
Cc1cccc(-c2noc(-c3ccc4c(c3)OCO4)n2)c1	0	0	0	0	0	0	-
C=CCn1c(SCC(=O)c2cccs2)nc2sc(C)c(C)c2c1=O	0	0	0	0	0	68.0	46.4
O=C(Nc1ccccc1)c1ccc(Nc2c([N+](=O)[O-])cc([N+](=O)[O-])c3ccccc23)cc1	0	0	0	0	0	0	-
O=C(NC1CCCCC1)c1cc(S(=O)(=O)N2CCCC2)ccc1Cl	-	0	0	-	-	0	-
O=C(NNc1ccccc1F)c1ccccc1	-	0	0	0	0	26	0
O=C(OCC(=O)N1CCCC1=O)c1nc(Cl)c(Cl)c(Cl)c1Cl	-	0	0	-	-	42	0
O=C(Nc1ccc(Br)cn1)c1ccc(Br)s1	-	0	0	-	-	28	0
Cc1ccc(S(=O)(=O)Nc2cccc3cccnc23)c([N+](=O)[O-])c1	-	0	71	-	-	66	47
Oc1ccc2ccccc2c1/C=N/Nc1ccccc1	0	0	0	0	0	0	-
COc1cc(C(=O)Nc2ccc(NC(=O)C3CC3)nc2)cc(OC)c1OC	0	0	0	0	0	95	0
Cc1ccc(-c2cc(C(=O)N/N=C/c3c[nH]c4ccccc34)[nH]n2)cc1	76.4	0	77.5	57.4	58.3	42.8	51.7
CN1c2cccc3cccc(c23)N(C)C1c1cccs1	0	0	0	0	0	23.6	0
O=C(Nc1ccc(Cc2ccncc2)cc1)c1cc(F)c(F)cc1Cl	0	0	0	0	0	31	48
Cn1nc(C(=O)NNC(=O)CCc2ccccc2Cl)c2ccccc2c1=O	-	-	0	-	-	-	-
COc1cc(/C=C/c2ccc3cccc(O)c3n2)cc(Br)c1OC	-	0	0	-	-	0	-
CC(C)c1nnc(NC(=O)c2ccc3c(c2)OCO3)s1	0	0	?	0	0	0	-
CCSc1nsc(NC(=O)Nc2cccc(F)c2)n1	-	0	0	-	-	46	32
CCOc1ccccc1NC(=O)c1cccc(NC(=O)c2ccco2)c1	90.7	0	0	81.9	68.0	54.6	51.8
COc1ccc(NC(=O)N2CCN(c3cccc(C(F)(F)F)c3)CC2)cc1	0	0	0	0	0	23.5	0
CCc1cc(C(=O)NC2CCCN(Cc3ccccc3F)C2)n(C)n1 (centres undefined)	-	0	0	-	-	0	-
O=C(CSc1nnnn1C1CCCCC1)Nc1ccccc1F	0	0	0	0	0	0	-
